# Measured values: PMC5540273 (PLoS ONE, 2017)
# Like-named read-outs stand apart in the source and are kept apart here.
# How the values were obtained:
# DCAMKL2 = tested on: T1, DCAMKL2; details: concentration: 1 μM, replicates: in singlicate; n = 1
# T1 construct: gene DCLK2
# DCAMKL3 = tested on: T2, DCAMKL3; details: concentration: 1 μM, replicates: in singlicate; n = 1
# T2 construct: gene DCLK3
# DDR1 = details: concentration: 1 μM, replicates: in singlicate; n = 1
# DDR2 = details: concentration: 1 μM, replicates: in singlicate; n = 1
# DLK = tested on: T3, DLK; details: concentration: 1 μM, replicates: in singlicate; n = 1
# T3 construct: gene MAP3K12
# DMPK2 = tested on: T4, DMPK2; details: concentration: 1 μM, replicates: in singlicate; n = 1
# T4 construct: gene CDC42BPG
# DMPK = details: concentration: 1 μM, replicates: in singlicate; n = 1
# DRAK1 = tested on: T5, DRAK1; details: concentration: 1 μM, replicates: in singlicate; n = 1
# T5 construct: gene STK17A
# DRAK2 = tested on: T6, DRAK2; details: concentration: 1 μM, replicates: in singlicate; n = 1
# T6 construct: gene STK17B
# DYRK1A = details: concentration: 1 μM, replicates: in singlicate; n = 1
# DYRK1B = details: n = 1
# DYRK2 = details: concentration: 1 μM, replicates: in singlicate; n = 1
# EGFR = details: concentration: 1 μM, replicates: in singlicate; n = 1
# EIF2AK1 = details: n = 1
# EPHA1 = details: concentration: 1 μM, replicates: in singlicate; n = 1
# EPHA2 = details: concentration: 1 μM, replicates: in singlicate; n = 1
# EPHA3 = details: concentration: 1 μM, replicates: in singlicate; n = 1
# EPHA4 = details: concentration: 1 μM, replicates: in singlicate; n = 1
# EPHA5 = details: concentration: 1 μM, replicates: in singlicate; n = 1
# EPHA6 = details: n = 1
# [1] = concentration: 1 μM, replicates: in singlicate
# 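Note: KINOMEscan kinase panel screen.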
smiles,measurement,setting,value
COc1cc(Nc2nccc(N3CCC(NC(=O)Nc4ccc5c(c4)OCO5)C3)n2)cc(OC)c1OC (stereo not shown) [GSK1379766],%Inh,DCAMKL2,7%
same,%Inh,DCAMKL3,0%
same,%Inh,DDR1,0%
same,%Inh,DDR2,6%
same,%Inh,DLK,53%
same,%Inh,DMPK2,10%
same,%Inh,DMPK,0%
same,%Inh,DRAK1,0%
same,%Inh,DRAK2,4%
same,%Inh,DYRK1A,12%
same,%Inh,DYRK1B; [1],0%
same,%Inh,DYRK2,0%
same,%Inh,EGFR,0%
same,%Inh,EIF2AK1; [1],0%
same,%Inh,EPHA1,14%
same,%Inh,EPHA2,0%
same,%Inh,EPHA3,0%
same,%Inh,EPHA4,7%
same,%Inh,EPHA5,0%
same,%Inh,EPHA6; [1],4%
CC(C)c1nc(-c2ccc(F)c(NS(=O)(=O)c3c(F)cccc3F)c2)c(-c2ccnc(Nc3ccc(N4CCOCC4)nc3)n2)s1 [GSK1804250],%Inh,DCAMKL2,0%
same,%Inh,DCAMKL3,30%
same,%Inh,DDR1,82%
same,%Inh,DDR2,56%
same,%Inh,DLK,68%
same,%Inh,DMPK2,26%
same,%Inh,DMPK,6%
same,%Inh,DRAK1,15%
same,%Inh,DRAK2,0%
same,%Inh,DYRK1A,7%
same,%Inh,DYRK1B; [1],0%
same,%Inh,DYRK2,2%
same,%Inh,EGFR,82%
same,%Inh,EIF2AK1; [1],67%
same,%Inh,EPHA1,96.2%
same,%Inh,EPHA2,17%
same,%Inh,EPHA3,31%
same,%Inh,EPHA4,30%
same,%Inh,EPHA5,1%
same,%Inh,EPHA6; [1],50%
COc1ccc(C)c(Nc2ccnc(Nc3ccc(-c4cnc[nH]4)cc3)n2)c1.Cl [GW784041],%Inh,DCAMKL2,3%
same,%Inh,DCAMKL3,27%
same,%Inh,DDR1,52%
same,%Inh,DDR2,70%
same,%Inh,DLK,10%
same,%Inh,DMPK2,5%
same,%Inh,DMPK,0%
same,%Inh,DRAK1,0%
same,%Inh,DRAK2,0%
same,%Inh,DYRK1A,0%
same,%Inh,DYRK1B; [1],0%
same,%Inh,DYRK2,0%
same,%Inh,EGFR,28%
same,%Inh,EIF2AK1; [1],0%
same,%Inh,EPHA1,62%
same,%Inh,EPHA2,45%
same,%Inh,EPHA3,3%
same,%Inh,EPHA4,31%
same,%Inh,EPHA5,4%
same,%Inh,EPHA6; [1],12%
Nc1ncnc2scc(-c3ccc(NC(=O)Cc4cc(F)ccc4F)cc3)c12.O=C(O)C(F)(F)F [SB-731254-M],%Inh,DCAMKL2,11%
same,%Inh,DCAMKL3,16%
same,%Inh,DDR1,58%
same,%Inh,DDR2,24%
same,%Inh,DLK,0%
same,%Inh,DMPK2,23%
same,%Inh,DMPK,6%
same,%Inh,DRAK1,3%
same,%Inh,DRAK2,10%
same,%Inh,DYRK1A,12%
same,%Inh,DYRK1B; [1],0%
same,%Inh,DYRK2,0%
same,%Inh,EGFR,80%
same,%Inh,EIF2AK1; [1],95.2%
same,%Inh,EPHA1,13%
same,%Inh,EPHA2,100%
same,%Inh,EPHA3,21%
same,%Inh,EPHA4,24%
same,%Inh,EPHA5,0%
same,%Inh,EPHA6; [1],0%
CN(C)c1ncnc2nc[nH]c12 [SKF-31736],%Inh,DCAMKL2,0%
same,%Inh,DCAMKL3,0%
same,%Inh,DDR1,0%
same,%Inh,DDR2,35%
same,%Inh,DLK,12%
same,%Inh,DMPK2,0%
same,%Inh,DMPK,2%
same,%Inh,DRAK1,0%
same,%Inh,DRAK2,0%
same,%Inh,DYRK1A,0%
same,%Inh,DYRK1B; [1],39%
same,%Inh,DYRK2,23%
same,%Inh,EGFR,0%
same,%Inh,EIF2AK1; [1],0%
same,%Inh,EPHA1,0%
same,%Inh,EPHA2,0%
same,%Inh,EPHA3,8%
same,%Inh,EPHA4,0%
same,%Inh,EPHA5,0%
same,%Inh,EPHA6; [1],0%
Cc1ccc(-c2ccc3occ(-c4ccc(S(C)=O)cc4)c3c2)nn1 (stereo not shown),%Inh,DCAMKL2,0%
same,%Inh,DCAMKL3,21%
same,%Inh,DDR1,0%
same,%Inh,DDR2,16%
same,%Inh,DLK,0%
same,%Inh,DMPK2,0%
same,%Inh,DMPK,8%
same,%Inh,DRAK1,10%
same,%Inh,DRAK2,22%
same,%Inh,DYRK1A,0%
same,%Inh,DYRK1B; [1],33%
same,%Inh,DYRK2,0%
same,%Inh,EGFR,0%
same,%Inh,EIF2AK1; [1],0%
same,%Inh,EPHA1,0%
same,%Inh,EPHA2,4%
same,%Inh,EPHA3,6%
same,%Inh,EPHA4,11%
same,%Inh,EPHA5,0%
same,%Inh,EPHA6; [1],21%
COc1cccc2c(-c3ccncc3)c(-c3ccc(F)cc3)nn12 [GW468513],%Inh,DCAMKL2,0%
same,%Inh,DCAMKL3,0%
same,%Inh,DDR1,96.2%
same,%Inh,DDR2,90%
same,%Inh,DLK,46%
same,%Inh,DMPK2,98.9%
same,%Inh,DMPK,0%
same,%Inh,DRAK1,0%
same,%Inh,DRAK2,0%
same,%Inh,DYRK1A,15%
same,%Inh,DYRK1B; [1],0%
same,%Inh,DYRK2,0%
same,%Inh,EGFR,71%
same,%Inh,EIF2AK1; [1],0%
same,%Inh,EPHA1,5%
same,%Inh,EPHA2,17%
same,%Inh,EPHA3,0%
same,%Inh,EPHA4,18%
same,%Inh,EPHA5,0%
same,%Inh,EPHA6; [1],41%
Cn1cc(-c2cnc(N)c3c(-c4ccc5c(c4)CCN5C(=O)Cc4ccccc4)csc23)cn1 [GSK2593074],%Inh,DCAMKL2,0%
same,%Inh,DCAMKL3,5%
same,%Inh,DDR1,97.7%
same,%Inh,DDR2,24%
same,%Inh,DLK,0%
same,%Inh,DMPK2,81%
same,%Inh,DMPK,0%
same,%Inh,DRAK1,0%
same,%Inh,DRAK2,9%
same,%Inh,DYRK1A,0%
same,%Inh,DYRK1B; 1 µM,0%
same,%Inh,DYRK2,8%
same,%Inh,EGFR,3%
same,%Inh,EIF2AK1; 1 µM,7%
same,%Inh,EPHA1,11%
same,%Inh,EPHA2,0%
same,%Inh,EPHA3,0%
same,%Inh,EPHA4,11%
same,%Inh,EPHA5,0%
same,%Inh,EPHA6; 1 µM,11%
